Shown are actives, neighbours in structure and some others; about 21% of the full set was active somewhere.
SARS PLP yeast: qHTS of Yeast-based Assay for SARS-CoV PLP. S. cerevisiae expressing SARS-CoV PLpro, growth rescue. Potency, µM (highest dose often 32.9 µM), usual class: activators. AID 485353, 2010. actives 0.19% (n = 330,000); further: nearly all actives have a fitted effect of over 55% in size
Pf growth 48h: Primary qHTS for delayed death inhibitors of the malarial parasite plastid, 48 hour incubation. P. falciparum luciferase growth in erythrocytes, 48 h. Potency, µM (titrated, usually from 28.7 µM), most hits filed as inhibitors. actives 5.9% (n = 310,000). AID 504832, 2011; active means well fitted inhibition curve with a large enough effect; inconclusive means small, poorly fitted or top-dose-only effect, or another doubt; inactive means no such curve, though single readings can be large or run the other way
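Growth was read as firefly luciferase luminescence after a 48 h, 37 C, 5% CO2 exposure of compounds to reporter-bearing P. falciparum cultures (0.1% parasitemia, 2% hematocrit final) in Albumax-supplemented RPMI 1640.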
NS1 function inh: qHTS Assay for Inhibitors of Influenza NS1 Protein Function. actives 0.4% (n = 270,000). Potency, µM (doses to about 46.1 µM); further: actives are rising curves; nearly all actives have a fitted effect of over 50% in size
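Recovery from NS1-induced slow growth read by OD600 in budding yeast switched to galactose assay medium (pH 6.0, -URA) at 1:100 dilution. Compound 23 nl per well; the matching strain lacking NS1 serves as control.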
CHX counter: Cycloheximide Counterscreen for Small Molecule Inhibitors of Shiga Toxin; max response, %; cell reporter, cycloheximide protein synthesis inhibition counterscreen; actives 12% (n = 300,000); in the data active means max response mostly above about 13%, no sharp cut-off; inactive means mostly below about 14%; further: read at 38.3 µM for the half of the compounds with a filed dose
Shiga toxin inh: A qHTS for Small Molecule Inhibitors of Shiga Toxin. actives 9.2% (n = 290,000). Vero cells, Shiga toxin protein synthesis inhibition reporter. inhibition, % at 38.7 µM; in the data active means inhibition mostly above about 28%, no sharp cut-off; inactive means mostly below about 43%
Pf growth 96h: Primary qHTS for delayed death inhibitors of the malarial parasite plastid, 96 hour incubation; Potency, µM (doses to about 28.7 µM), usual class: inhibitors; actives 6.9% (n = 320,000); P. falciparum luciferase reporter growth, 96 h; active means well fitted inhibition curve with a large enough effect; inconclusive means small, poorly fitted or top-dose-only effect, or another doubt; inactive means no such curve, though single readings can be large or run the other way
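Erythrocytes infected with luciferase-expressing P. falciparum were dispensed at 2% hematocrit and 0.05% parasitemia (final), then incubated with compounds 96 hours at 37 C in 5% CO2. Luminescence after detection reagent addition reported growth.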
Numbers stand for hits; [ ] = dose if it differs, or a comment. Unless noted, the call rests on the fitted dose curve.

What do the screens show for `CCOC(=O)N1CCC(NC(=O)c2ccc(CS(=O)c3cccc(Cl)c3)o2)CC1` (stereo not drawn)?
SARS PLP yeast: inactive; Pf growth 48h: inactive; NS1 function inh: inactive; CHX counter: inactive; Shiga toxin inh: inactive; Pf growth 96h: 9.28µM

What do the screens show for `CCOC(=O)CCSCC(=O)N1N=C(c2cccs2)CC1c1ccc(C)cc1` (stereo not drawn)?
SARS PLP yeast: inactive; Pf growth 48h: inactive; NS1 function inh: inactive; CHX counter: inactive; Shiga toxin inh: inactive; Pf growth 96h: inconclusive

What do the screens show for `O=C(NC(=S)NCC1CCCO1)c1ccccc1F` (stereo not drawn)?
SARS PLP yeast: inactive; Pf growth 48h: inactive; NS1 function inh: inactive; CHX counter: 26; Shiga toxin inh: inactive; Pf growth 96h: inconclusive

How did COc1ccc2c(c1)CCC/C2=N/OC(=O)c1ccccc1OC do in these assays?
SARS PLP yeast: inactive; Pf growth 48h: inactive; CHX counter: 29; Shiga toxin inh: inactive; Pf growth 96h: inconclusive

How did COc1ccc2cc(CCOC3CCCCO3)ncc2c1 (stereo not drawn) do in these assays?
SARS PLP yeast: inactive; Pf growth 48h: inactive; Pf growth 96h: inactive

Results for CN(C)c1ccc(NC(=O)c2ccc(N3CCOCC3)nc2)cc1 ?
SARS PLP yeast: inactive; Pf growth 48h: inconclusive; NS1 function inh: inactive; CHX counter: 34; Shiga toxin inh: 79; Pf growth 96h: inconclusive

Results for Cc1sc(NC(=O)C2CCCCC2)c(C#N)c1-c1ccccc1 ?
SARS PLP yeast: inactive; Pf growth 48h: inactive; NS1 function inh: inactive; CHX counter: 57; Shiga toxin inh: 142; Pf growth 96h: inactive

Results for COc1cc(SC)ccc1C(=O)NCc1ccccc1 ?
SARS PLP yeast: inactive; Pf growth 48h: inactive; NS1 function inh: inactive; CHX counter: 26.0; Shiga toxin inh: 36.3; Pf growth 96h: inconclusive

Results for O=C1CCCN2N=C(SCC(=O)Nc3cccc(Cl)c3)SC2=N1 ?
SARS PLP yeast: inactive; Pf growth 48h: inconclusive; NS1 function inh: inactive; CHX counter: inactive; Shiga toxin inh: inactive; Pf growth 96h: inactive

What do the screens show for `CC(=O)Nc1nonc1-n1nnc(C(=O)NCc2ccccc2)c1C`?
SARS PLP yeast: inactive; Pf growth 48h: inactive; NS1 function inh: inactive; CHX counter: inactive; Shiga toxin inh: inactive; Pf growth 96h: 2.3µM

How did CC(Cc1cccs1)NC(=S)Nc1ccc(Cl)cc1 (stereo not drawn) do in these assays?
SARS PLP yeast: inactive; Pf growth 48h: inactive; NS1 function inh: inactive; CHX counter: 20.6; Shiga toxin inh: 45.2; Pf growth 96h: inconclusive

How did O=S(=O)(c1ccc2c(c1)OCCO2)N1CCN(S(=O)(=O)c2c(F)ccc(O)c2F)CC1 do in these assays?
CHX counter: inactive; Shiga toxin inh: inactive

How did COC(=O)C1=C(O)/C(=C\c2cc(C)n(-c3ccccc3F)c2C)N=C1C do in these assays?
SARS PLP yeast: inactive; Pf growth 48h: inconclusive; CHX counter: 33.6; Shiga toxin inh: 82.0; Pf growth 96h: inactive

Results for COc1cc(NC(=O)CCCNC(=O)c2ccc(Cl)cc2)cc(OC)c1OC ?
SARS PLP yeast: inactive; Pf growth 48h: inactive; NS1 function inh: inactive; CHX counter: inactive; Shiga toxin inh: inactive; Pf growth 96h: inactive

What do the screens show for `Cc1ccnc2c1ccc1ccccc12`?
SARS PLP yeast: inactive; Pf growth 48h: inactive; NS1 function inh: inactive; CHX counter: 16.2; Shiga toxin inh: inactive; Pf growth 96h: inactive

What do the screens show for `CCOC(=O)C1CCCN(c2c(NCCN(CC)c3ccccc3)c(=O)c2=O)C1` (stereo not drawn)?
SARS PLP yeast: inactive; Pf growth 48h: 10µM; NS1 function inh: inactive; CHX counter: inactive; Shiga toxin inh: inactive; Pf growth 96h: inactive

How did COc1cccc(NC(=O)CN(C)C(=O)c2ccccn2)c1 do in these assays?
SARS PLP yeast: inactive

Results for C=CCn1c(COc2ccc(OC)cc2)nnc1SCn1nnc2ccccc2c1=O ?
SARS PLP yeast: inactive; Pf growth 48h: inactive; NS1 function inh: inactive; CHX counter: inactive; Shiga toxin inh: inactive; Pf growth 96h: inconclusive

How did CC(C)C[C@@H](COc1ccccc1)N1CCN(CCc2ccccc2)CCC1=O do in these assays?
SARS PLP yeast: inactive; Pf growth 48h: inactive; NS1 function inh: inactive; CHX counter: inactive; Shiga toxin inh: inactive; Pf growth 96h: inconclusive

Results for CCN(CC(=O)Nc1c(F)cccc1F)C(=O)c1cccc(S(=O)(=O)N2CCCCCC2)c1 ?
SARS PLP yeast: inactive; Pf growth 48h: inconclusive; Pf growth 96h: inconclusive

Results for CC(C)c1ccc(S(=O)(=O)c2cn(Cc3ccc(F)cc3)c3cc4c(cc3c2=O)OCO4)cc1 ?
SARS PLP yeast: inactive; Pf growth 48h: inconclusive; NS1 function inh: inactive; CHX counter: inactive; Shiga toxin inh: inactive; Pf growth 96h: inactive

Results for COc1ccc(C)cc1NC(=O)CSc1ccc(-c2ccccn2)nn1 ?
SARS PLP yeast: inactive; Pf growth 48h: inconclusive; NS1 function inh: inactive; CHX counter: 11; Shiga toxin inh: inactive; Pf growth 96h: 9.3µM

How did CCc1ccccc1Nc1nn2c(=O)c3ccc(C(=O)NCc4ccccn4)cc3nc2s1 do in these assays?
SARS PLP yeast: inactive; Pf growth 48h: inconclusive; NS1 function inh: inactive; CHX counter: inactive; Shiga toxin inh: inactive; Pf growth 96h: inconclusive

How did O=[N+]([O-])/C=C\c1ccc(N2CCCC2)c(F)c1 do in these assays?
SARS PLP yeast: inactive; Pf growth 48h: inactive; CHX counter: inactive; Shiga toxin inh: inactive; Pf growth 96h: inconclusive

What do the screens show for `COC(=O)C1=CN(C2CC2)C=C(C(=O)OC)C1c1ccc(C(=O)OC)cc1`?
SARS PLP yeast: inactive; Pf growth 48h: inconclusive; NS1 function inh: inactive; CHX counter: inactive; Shiga toxin inh: inactive; Pf growth 96h: inactive

What do the screens show for `Cc1ccc(C)c(NC(=O)CSc2nncn2C)c1`?
SARS PLP yeast: inactive; Pf growth 48h: inactive; NS1 function inh: inactive; CHX counter: inactive; Shiga toxin inh: inactive; Pf growth 96h: inconclusive

What do the screens show for `COc1ccc(-n2c(=S)[nH]c3cc(C(=O)NCCCN4CCOCC4)ccc3c2=O)cc1OC`?
SARS PLP yeast: inactive; Pf growth 48h: inactive; NS1 function inh: inactive; CHX counter: inactive; Shiga toxin inh: inactive; Pf growth 96h: inactive

Results for Cc1nc(N)sc1C(=O)N/N=C/c1ccccc1[N+](=O)[O-] ?
SARS PLP yeast: inactive; Pf growth 48h: inactive; CHX counter: 36; Shiga toxin inh: 126; Pf growth 96h: inactive

What do the screens show for `Nc1cc(C(=O)c2cccs2)ccc1Cl`?
SARS PLP yeast: inactive; NS1 function inh: inactive; CHX counter: 17; Shiga toxin inh: inactive; Pf growth 96h: inconclusive

How did O=C(CN1CCN(Cc2cccc3ccccc23)CC1)NCCc1ccccc1 do in these assays?
SARS PLP yeast: inactive; Pf growth 48h: inactive; NS1 function inh: inactive; CHX counter: inactive; Shiga toxin inh: inactive; Pf growth 96h: inconclusive

Results for CC1CCCN(C(=S)Nc2ccc(F)cc2)C1 (stereo not drawn) ?
SARS PLP yeast: inactive; Pf growth 48h: inactive; NS1 function inh: inactive; CHX counter: inactive; Shiga toxin inh: inactive; Pf growth 96h: inactive[5.75 µM]

Results for CCCC1(C(=O)OCC)NC(c2ccc(N(C)C)cc2)C2C(=O)N(c3ccccc3)C(=O)C21 (stereo not drawn) ?
SARS PLP yeast: inactive; Pf growth 48h: inconclusive; NS1 function inh: inactive; CHX counter: inactive; Shiga toxin inh: inactive
